54 compounds from PubChem BioAssay AID2472 (National Center for Advancing Translational Sciences (NCATS), 2010) can be followed below.

Several values for one entry are separate records, joined by “and”; a condition that tells them apart may be missing. Equal entries are not always repeated. Among all 290,000 compounds or so, about 2,000 (0.69%) were called active. Many of the other results were omitted from the sample, so actives are more common in it than they were. Unmarked numbers belong to inactive results. No stated cut-off is given here; in the data, active means activity change below about -30%; inactive means the rest, inconclusive results apart.
On the % scale 0 is the no-effect control and ±100 the full control effect.

A short description of this test: qHTS Assay for Inhibitors of Fructose-1,6-bisphosphate Aldolase from Giardia Lamblia: Coupling assay counterscreen. To be noted: coupling enzyme system counterscreen, AmpLite Red fluorescence; at 58.2 µM (top of the series). In a few lines: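 Coupling enzymes only (glyceraldehyde-3-phosphate) + compound, at 57.5 uM final, 10 min RT; add substrate/coupling/AmpLite Red mix, 20 min RT; fluorescence ex 525/em 598 nm. Actives flag coupling-system interference.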
(Quantitative high-throughput screening tests each substance at several concentrations.)
As to `CCCc1cc(=S)n2c([nH]c3ccccc32)c1C#N`, the activity change, negative = inhibition is -7.83%.

Consider `COC(=O)[C@@]1(Cc2ccc(F)cc2)[C@H]2c3cc(C(=O)N4CCCC4)n(C[C@H](O)CO)c3C[C@H]2CN1C(=O)c1ccccc1`, for which the activity change, negative = inhibition is 4.89%.

Turning to `Cc1ccc(-c2ccc(/C=N/NC(=O)CN3CCOCC3)o2)cc1[N+](=O)[O-]`, the activity change, negative = inhibition is -44% (active).

Take `CCC1Sc2ccc(S(=O)(=O)CCC(=O)NCc3cccs3)cc2NC1=O` (centres undefined): the activity change, negative = inhibition is -3.89%.

Turning to `O=[N+]([O-])c1cccc2ncccc12`, the activity change, negative = inhibition is 0.0628%.

In the case of `CCCCC/C=C\C/C=C\CCCCCCCCCC(=O)NCC(=O)O`, the activity change, negative = inhibition is 1.59%.

For the compound `COc1cccc(CC2(CO)CCCN(CC3=Cc4cc(OC)ccc4OC3)C2)c1` (centres undefined), the activity change, negative = inhibition was -1.06%.

Consider `CCN(CC)c1ccc2oc(=O)c(C)nc2c1`, for which the activity change, negative = inhibition is -46.3% (active).

Consider `COc1ccc2cc(S(=O)(=O)Nc3ccccn3)ccc2c1`, for which the activity change, negative = inhibition is 0.329%.

Turning to `CC(=O)Nc1ccc(OCC(=O)NCc2ccc(C)cc2)cc1`, the activity change, negative = inhibition is 0.378%.

Turning to `C=C[C@](C)(O)CCC1C(=C)CCC2[C@@](C)(CO)CCC[C@@]12C` (some centres undefined), the activity change, negative = inhibition was 1.09%.

For `CN(C)c1ccc(-c2nc(NCCN3CCOCC3)c3ccccc3n2)cc1`, the activity change, negative = inhibition is -0.456%.

As to `CCOC(=O)c1cc2occc2n1CC(=O)NC1CCC(C)CC1` (centres undefined), the activity change, negative = inhibition is -0.298%.

Consider `COc1ccc(S(=O)(=O)N2CCCC(C(=O)NCCCn3ccnc3)C2)cc1OC` (centres undefined), for which the activity change, negative = inhibition was -2.16%.

In the case of `C=CC1=C2C=C(C3CC3)N(CC(C)C)C=C2C(=O)C(C)(OC(=O)c2ccco2)C1=O` (centres undefined), the activity change, negative = inhibition was -42.6% (active).

Regarding `CCn1nccc1C(=O)Nc1ccc(S(=O)(=O)NC23CC4CC(CC(C4)C2)C3)cc1`, the activity change, negative = inhibition was -40.9% (active).

Take `O=[N+]([O-])c1ccc(N(CCO)Cc2ccccc2)c([N+](=O)[O-])c1`: the activity change, negative = inhibition is -1.63%.

For `C=C(C(C)=O)C(O)c1cccs1` (centres undefined), the activity change, negative = inhibition is 2.11%.

As for `O=c1c2cc(Br)ccc2nc(-c2cccc(Cl)c2)n1O`, the activity change, negative = inhibition is -2.84%.

Regarding `Cc1cc(C(F)F)n2nc(C(=O)Nc3ccc(S(=O)(=O)NC45CC6CC(CC(C6)C4)C5)cc3)nc2n1`, the activity change, negative = inhibition is 0.756%.

As to `CN(CCC(=O)Nc1cc(S(=O)(=O)N(C)C)ccc1Cl)CC(=O)Nc1ccc(F)cc1`, the activity change, negative = inhibition is 0.642%.

In the case of `COc1cc(NC(=O)C2CCN(c3cnccn3)CC2)cc(OC)c1`, the activity change, negative = inhibition is -3.56%.

As to `O=[N+]([O-])c1ccc(N/N=C/c2ccccc2)cc1`, the activity change, negative = inhibition was 1.24%.

`COC(=O)C1=C(C)N(Cc2ccccc2)C2=C3C(=O)N(c4ccccc4)C(=O)C3[C@@](O)(C(=O)OC)C(=O)N2C1c1ccccc1` (some centres undefined): the activity change, negative = inhibition is 1.55% and 0.598%.

For the compound `Cc1[nH][nH]c(=O)c1C(c1ccc(-c2ccc(Cl)cc2)o1)c1c(C)[nH][nH]c1=O`, the activity change, negative = inhibition is -48.6% (active).

Regarding `C/C(=N\NC(=O)CNc1cccc2ccccc12)c1ccc(Br)s1`, the activity change, negative = inhibition is -0.7%.

For `COC(=O)CCCC1=CC2=CC(=O)C(C)(OC(=O)c3cccs3)C(=O)C2=CN1CC1CC1` (centres undefined), the activity change, negative = inhibition was -36.8% (active) and -32.4% (active).

Turning to `CC1(OC(=O)CCc2ccccc2)C(=O)C=C2C=C(c3ccc(C#N)cc3)N(CCc3ccccn3)C=C2C1=O` (centres undefined), the activity change, negative = inhibition is -28.3% and -0.189%.

Regarding `COc1ccccc1OCc1nnc(SCC(N)=O)n1-c1ccccc1`, the activity change, negative = inhibition was -0.0181%.

As for `Cn1c(-c2ccco2)nc2cc3ccccc3cc21`, the activity change, negative = inhibition was -10.1%.

On to `CC(C)N(C(=O)c1ccc(-c2ccccc2F)cc1)C(C)C`, for which the activity change, negative = inhibition is -0.0112%.

`CCOc1ccc(NC(=O)CCC(=O)N/N=C/c2ccc([N+](=O)[O-])s2)cc1`: the activity change, negative = inhibition is 0.71%.

Turning to `Cc1cc(C)c(C#N)c(N2CCC(C(N)=O)CC2)n1`, the activity change, negative = inhibition was 0.379%.

For the compound `O=C(Nc1nnc(S(=O)(=O)N2CCCCCC2)s1)c1cccc(Br)c1`, the activity change, negative = inhibition is -13.3%.

Take `CN(CCc1ccccn1)C(=O)c1ccc(OC2CCN(CCc3ccccc3)CC2)cc1`: the activity change, negative = inhibition is 6.37%.

Turning to `CCOC(=O)CCc1c(C)c(C#N)c2[nH]c3ccccc3n2c1=O`, the activity change, negative = inhibition is -41.6% (active).

As to `N#Cc1cccc(NC(=O)CN2CCCCCC2)c1`, the activity change, negative = inhibition was 0.599%.

`COc1cc(N=Cc2c(O)[nH]c3ccccc23)cc(OC)c1OC`: the activity change, negative = inhibition is -1.7%.

Consider `N#Cc1c(N2CCCCC2)nc(N)c2c(N)nc(SCC(=O)O)cc12`, for which the activity change, negative = inhibition is -31.7% (active).

As for `Cc1ccc(C(=O)NCCN2CCOCC2)cc1C`, the activity change, negative = inhibition is 3.18%.

`COc1ccc(C(=O)CCc2ccccc2O)c(OC)c1`: the activity change, negative = inhibition was -0.998%.

Consider `CCOC(=O)c1c(-c2ccc(C)cc2)csc1/N=C(\C)C1=C(O)c2ccccc2C1=O`, for which the activity change, negative = inhibition was 3.5%.

Regarding `CC[C@@H](C)[C@H](NC(=O)CCc1c(C)c2cc3c4c(oc3c(C)c2oc1=O)CCCC4)C(=O)O`, the activity change, negative = inhibition was 0.476%.

Regarding `Cc1cccc(OC(C)C(=O)N2CCc3ccccc3C2)c1` (centres undefined), the activity change, negative = inhibition is 3.66%.

Turning to `O=C(N/N=C/c1cccc(OC(=O)c2ccc([N+](=O)[O-])cc2)c1)c1cccnc1`, the activity change, negative = inhibition was 0.693%.

As for `Cc1coc2c(O)cc3c(c12)OC1(N2CCCCC2)C(=O)NCCCC31` (centres undefined), the activity change, negative = inhibition is -43.7% (active).

Consider `COc1ccc(Cl)cc1NC(=O)COC(=O)C(CC(C)C)N1C(=O)C2CC=CCC2C1=O` (centres undefined), for which the activity change, negative = inhibition is -0.682%.

Take `CCOC(=O)C1(CCOc2ccccc2)CCN(Cc2cc(OC)c(O)cc2Cl)CC1`: the activity change, negative = inhibition was -3.97%.

Take `Cc1ccc(-c2c3c(=O)n(C)c(=O)n(C)c3cn2-n2cnnc2)cc1`: the activity change, negative = inhibition was 1.01%.

As for `CCCCN=C1C([N+](=O)[O-])=CC=C2C1=NC1(CCCCC1)N2O`, the activity change, negative = inhibition was -41.7% (active).

Consider `Cc1ccc(OCc2nnc(SC3CCc4ccccc4C3=O)n2C)cc1` (centres undefined), for which the activity change, negative = inhibition was -79.8% (active).

Consider `COC(=O)CC1c2ccccc2C(Cc2ccc(OC)cc2)=C(C)N1C(=O)OC` (centres undefined), for which the activity change, negative = inhibition is -0.16%.

With `O=C(Nc1ccc2nccnc2c1)c1ccco1`, the activity change, negative = inhibition was -1.38%.

`Cc1cc(C)c(C2C3=C(Nc4c2c(C)nn4-c2ccccn2)c2ccccc2C3=O)c(C)c1` (centres undefined): the activity change, negative = inhibition is -0.679%.
